These results are taken from PubChem BioAssay AID651815 (National Center for Advancing Translational Sciences (NCATS), 2012).

Among all 2,100 compounds or so, about 1,100 (52%) were called active. Inconclusive results (about 29%) are left out. The set was probably picked from earlier hits. The list shows a part of the results. Unmarked numbers belong to inactive results. Calls come from the whole dose curve; as a rule, active = well fitted inhibition curve with a large enough effect; inconclusive = small, poorly fitted or top-dose-only effect; inactive = no such curve, though single readings can be large or run the other way.
% is set by controls: 0 for no effect and ±100 for the full control effect; potency is the fitted concentration of half-maximal effect.

Chain of DNA dC->dU-editing enzyme APOBEC-3F (Homo sapiens) (Q8IUX4 whole entry, looked up): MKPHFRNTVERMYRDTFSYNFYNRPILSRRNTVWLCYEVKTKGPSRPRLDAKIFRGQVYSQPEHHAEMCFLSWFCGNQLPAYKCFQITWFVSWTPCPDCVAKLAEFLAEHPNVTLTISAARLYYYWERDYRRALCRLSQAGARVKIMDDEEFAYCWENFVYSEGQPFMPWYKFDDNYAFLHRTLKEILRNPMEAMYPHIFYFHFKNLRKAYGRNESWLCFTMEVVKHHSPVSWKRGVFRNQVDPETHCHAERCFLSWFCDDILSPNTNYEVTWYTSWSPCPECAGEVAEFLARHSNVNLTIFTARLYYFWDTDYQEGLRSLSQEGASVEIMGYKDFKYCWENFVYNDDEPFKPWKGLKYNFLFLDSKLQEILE

In this assay the target is DNA dC->dU-editing enzyme APOBEC-3F (Homo sapiens) (UniProt Q8IUX4). In words: qHTS for inhibitors of Vif-A3F interactions: Cherry picks counterscreen. Note: nearly all actives have a fitted effect of over 65% in size. As to conditions: HeLa A3F-eYFP/Vif cells, eYFP fluorescence, 24 h; series mostly up to 46.1 µM; activity, negative = inhibitor: at the top concentration. An outline of the steps:
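Rescue of Vif-driven A3F-eYFP degradation read as cellular eYFP fluorescence after 24 h compound exposure (several concentrations) in stable HeLa cells; MG132 (2 mM stock) as positive control.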
Consider `CCOC(=O)c1cc(-c2ccccc2)sc1NC(=S)Nc1cc(C)ccn1`, for which the Potency is 18.4 µM (active).

With `Cc1ccccc1-n1c(/C=C/c2c(C)n(C)c3ccccc23)nc2ccccc2c1=O`, the Potency is 18.4 µM (active).

Take `Cc1ccc2[nH]c3c(c2c1)CN(C(=O)CN1CC(C)OC(C)C1)CC3` (stereo not given): the “activity, negative = inhibitor” value was -19.8% [at 36.9 µM].

Regarding `CCN1C(=S)SC(=O)C1=C1C=C(C)N(Cc2ccco2)C(C)=C1`, the Potency is 15.8 µM (active).

As to `O=C1c2cccc3c([N+](=O)[O-])c(O)cc(c23)C(=O)N1Nc1ccccc1`, the Potency is 23.1 µM (active).

For the molecule `COc1ccc2[nH]c3c(c2c1)CCNC3c1ccc([N+](=O)[O-])o1` (stereo not given), the Potency is 18.4 µM (active).

For the molecule `N#Cc1ccc(/C=C\c2nccc3c2[nH]c2ccccc23)cc1`, the Potency is 15.8 µM (active).

`C/C(=N\NC(=O)c1c(Cl)c(C)nn1C)c1ccc(NC(=O)C2CCC2)cc1`: the Potency is 1.4 µM (active).

As for `CCCCN(CCCC)S(=O)(=O)c1ccc(C(=O)Nc2sc3c(c2C(N)=O)CCN(CC)C3)cc1`, the Potency was 25.9 µM (active).

On to `COc1ccc2ccccc2c1C1NC(=O)c2ccccc2N1` (stereo not given), for which the Potency was 4.98 µM (active).

In the case of `Cc1ccc2[nH]cc(/C=C/c3cc[n+](C)cc3)c2c1`, the Potency was 6.27 µM (active).

Turning to `N#CC(C(=O)NCc1ccccc1)c1nc2ccccc2nc1N1CCCC1` (stereo not given), the Potency was 3.66 µM (active).

For the molecule `Cc1cc2nc(SCCOC(=O)Nc3cccc(Cl)c3)nc(C)c2cc1C`, the “activity, negative = inhibitor” value was -6.26%.

Regarding `N#CC(=Cc1ccccn1)c1nc(-c2ccc(Cl)cc2)cs1`, the Potency is 12.5 µM (active).

Take `O=C(C(=O)N1CCN(c2ccccc2Cl)CC1)c1c[nH]c2ccccc12`: the “activity, negative = inhibitor” value was -0.112% [at 36.9 µM].

Turning to `CCCCN1C(=O)/C(=C2/Sc3ccccc3N2C)S/C1=N\c1ncn[nH]1`, the Potency was 20.6 µM (active).

In the case of `COc1ccc(OC)c(NS(=O)(=O)c2ccc(Cl)s2)c1`, the Potency was 11.2 µM (active).

Consider `N#Cc1cccc(NC(=O)CSc2ccc3c4c(cccc24)C(=O)c2ccccc2-3)c1`, for which the Potency was 11.6 µM (active).

With `COC(=O)c1c(-c2cccnc2)csc1NC(=O)c1ccc2c(c1)OCO2`, the “activity, negative = inhibitor” value was -20.7%.

For the molecule `CCSc1nnc(-c2sc3nnc(-c4ccccc4)c(-c4ccccc4)c3c2N)o1`, the Potency is 4.11 µM (active).

In the case of `CCOC(=O)c1ccc(NC(=S)NC(=O)C2CCCC2)cc1`, the “activity, negative = inhibitor” value is -5.14%.

Consider `CN(C)c1ccc(/C=C/c2nccc3ccccc23)cc1`, for which the Potency is 20.6 µM (active).

For the molecule `COc1cc(C2Oc3ccccc3C=C2[N+](=O)[O-])cc(OC)c1OC` (stereo not given), the Potency was 15.8 µM (active).

With `CCn1c2ccccc2c2cc(NC(=O)CNCc3ccccc3OC)ccc21`, the Potency was 4.98 µM (active).

For the molecule `COc1ccccc1N1CCN(C(=O)c2ccc3ncsc3c2)CC1`, the “activity, negative = inhibitor” value was -27% [at 36.9 µM].

With `Cc1cc(C)c2cc3c(N)c(C(=O)Nc4c(C)[nH]c(=O)[nH]c4=O)sc3nc2c1`, the Potency was 18.4 µM (active).

Turning to `Cc1cccc(C)c1Nc1nc2ccccc2nc1NS(=O)(=O)c1ccccc1`, the Potency is 23.1 µM (active).

Take `Cc1ccc(C=Nc2ccccc2C(N)=O)s1`: the Potency was 3.96 µM (active).

In the case of `Cc1ccc(S(=O)(=O)Nc2cc(Cl)c(O)c3ncccc23)cc1`, the “activity, negative = inhibitor” value was -18.6% [at 36.9 µM].

For `CN(C)c1ccc(/C=C2/C[N+](C)(C)C/C(=C/c3ccc(N(C)C)cc3)C2=O)cc1`, the Potency is 7.31 µM (active).

For `Cc1ccc(S(=O)(=O)c2cc3ccccc3oc2=Nc2ccc3c(c2)OCO3)cc1`, the “activity, negative = inhibitor” value was -12.3%.

For `COc1cccc2nccc(/C=C/c3ccc(N(C)C)cc3)c12`, the Potency is 20.6 µM (active).

With `C=CCn1cc(/C=C/c2cc[n+](C)cc2)c2ccccc21`, the Potency is 0.198 µM (active).

As for `O=C(COc1ccccc1)NC(=S)Nc1cccc2c(O)cccc12`, the “activity, negative = inhibitor” value is -26.3% [at 36.9 µM].

Regarding `COc1cc2ccccc2cc1C(=O)N/N=C/c1cccs1`, the Potency was 1.77 µM (active).

On to `CCCCCCN1C[C@H](O)[C@@H](n2cc(COC(=O)c3ccccc3)nn2)C[C@@H]1c1ccc(C)cc1`, for which the “activity, negative = inhibitor” value was -0.577%.

Turning to `CN(C)CCCNc1cc(N2CCN(C3CCCCC3)CC2)c2noc3c2c1C(=O)c1ccccc1-3`, the Potency was 2.59 µM (active).

Regarding `Cc1ccc2c(c1)C=CC(C#N)N2C(=O)c1ccccc1` (stereo not given), the Potency was 4.98 µM (active).

As to `CCOc1ccc(N(C)c2ccc(/C=C3/SC(=S)NC3=O)cc2)cc1`, the Potency was 15.8 µM (active).

Turning to `COc1ccc(CN(C(C)=O)c2cccc(C)c2C)cc1`, the Potency was 15.8 µM (active).

On to `Cc1cc(C(F)(F)F)c(C#N)c(SCC(=O)Nc2nc3ccccc3s2)n1`, for which the Potency is 16.4 µM (active).

In the case of `CC(C)n1cc(NC(=O)c2cc(-c3ccccc3)on2)cn1`, the Potency is 3.53 µM (active).

Turning to `COc1cc(-c2nc3ccc(C)cn3c2NCc2ccccc2)ccc1SC1CCCCC1`, the “activity, negative = inhibitor” value is 0.399% [at 36.9 µM].

Consider `CC(=O)Nc1cccc(-c2ccnc3c2CC(C(=O)NCc2cccs2)O3)c1` (stereo not given), for which the Potency is 5.59 µM (active).

In the case of `Cc1ccc(C(=O)NC2c3ccccc3-c3ccccc32)cc1`, the Potency was 3.96 µM (active).

Take `CN(C)c1ccc(/C=C2\Cc3ccccc3C2=O)cc1`: the Potency was 2.91 µM (active).

As for `COc1cccc(/C=N/NC(=O)c2cc3c(OC)c(OC)ccc3[nH]2)c1OC`, the Potency was 3.53 µM (active).

`O=C(c1ccccc1)c1c2c(cc3sc4ccccc4[n+]13)-c1cccc3cccc-2c13`: the Potency was 17.7 µM (active).

For the molecule `CCCn1nnc(NC(=S)NC(=O)c2ccccc2OC)n1`, the “activity, negative = inhibitor” value is 1.76%.

Take `Cc1sc2nc(SCC(=O)N3CCOCC3)[nH]c(=O)c2c1-c1ccccc1`: the “activity, negative = inhibitor” value was -14.6%.

On to `O=C1c2ccccc2C(=O)c2c(/C=C/N3CCCCC3)ccnc21`, for which the Potency was 18.4 µM (active).

For the molecule `O=C(N=c1ccn(-c2nc3ccccc3nc2NS(=O)(=O)c2ccccc2)cc1)c1cccs1`, the “activity, negative = inhibitor” value was -19.2%.

As for `CCOC(=O)c1[nH]c(C)c(C(=O)Nc2ccc(C)cc2C)c1C`, the Potency was 2.23 µM (active).

Turning to `CCN(CCCN(C)C)c1ccc(/C=C/c2ccnc3ccccc23)cc1`, the Potency was 20.6 µM (active).

Take `Cc1cc(/C=C/c2ccnc3ccccc23)ccc1N`: the Potency was 16.4 µM (active).

Regarding `COc1ccccc1NS(=O)(=O)c1cc([N+](=O)[O-])ccc1N/N=C/c1c(C)[nH]c2ccccc12`, the Potency is 3.96 µM (active).

Take `COc1cccc(C(=O)N/N=C/C(Br)=C/c2ccccc2)c1`: the Potency was 2.8 µM (active).

In the case of `CCN(CC)c1ccc(/C=N/NC(=S)NC)c(O)c1`, the “activity, negative = inhibitor” value is -12.6%.

As for `O=S(=O)([N-]c1nc2ccccc2nc1-[n+]1ccc(-c2ccncc2)cc1)c1ccccc1`, the Potency is 18.4 µM (active).

For the molecule `N#Cc1c(-c2ccccc2)c(-c2ccccc2)nn(CC(=O)NNC(=O)Nc2ccccc2)c1=O`, the Potency was 4.44 µM (active).

In the case of `COc1cc2c3nnc(-c4ccc(F)cc4)c-3cn(Cc3ccc(C)cc3)c2cc1OC`, the Potency is 15.8 µM (active).

Turning to `O=C(O)CCCN1C(=O)/C(=C\C(Cl)=C\c2ccccc2)SC1=S`, the Potency was 7.04 µM (active).

On to `Cc1cc(/C=C2\SC(=S)N(Cc3ccco3)C2=O)c(C)n1-c1ccccc1`, for which the Potency was 23.1 µM (active).

`Cc1cc(NC(=O)/C(C#N)=C/c2ccc(-c3ccc(SC(F)F)cc3)o2)n(-c2ccccc2)n1`: the Potency was 7.31 µM (active).

With `COc1ccccc1-c1cc(NC=O)c2ncc(-c3cccc(C(=O)N(C)C)c3)n2c1`, the Potency is 14 µM (active).
